Tau fluor cs: Counterscreen qHTS for Inhibitors of Tau Fibril Formation, Fluorescence Polarization; Potency, µM (highest dose often 57.7 µM), without a hit: at the top dose activity change, negative = decrease; hit rate 0.93% among 280,000; tau K18 P301L Alexa594 fluorescence, heparin fibrillization; also: potency is read from the fitted curve at half-maximal effect; nearly all actives have a fitted effect of over 55% in size
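Human tau K18 P301L (15 uM unlabeled, 0.24 uM Alexa 594-labeled) in 100 mM sodium acetate pH 7 with 20 uM heparin, 6 hr at 37 C. ThT 30 uM added, 1 hr ambient; Alexa 594 FP and total fluorescence read at 555/632 nm.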
PNC assembly inh: High Content Assay for Compounds that inhibit the Assembly of the Perinucleolar Compartment; PC3M PTB-GFP, PNC prevalence imaging, 16 h; active compounds read low; activity change (PNC), negative = inhibition, % at 10 µM; hit rate 3.1% among 140,000;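 active = readout at or below -70, meaning at least 70% loss of cells showing the perinucleolar compartment, a nuclear body marking cancer cells; inconclusive = readout between -30 and a set limit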;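 also: plate controls were DMSO wells for no effect and camptothecin positive control wells for full effect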
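PC3M cells stably expressing PTB-GFP, 750–1000 cells/well, treated 16 h at 37 °C with compound (23 nl of library stock), in duplicate. After paraformaldehyde fixation and Hoechst stain, imaged at 20x; PNC prevalence scored by image analysis.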
Tau fibril FP: qHTS for Inhibitors of Tau Fibril Formation, Fluorescence Polarization | hit rate 0.39% among 280,000 | K18 P301L tau heparin fibrillization, Alexa594 FP, 6 h | Potency, µM (series often up to 57.7 µM), without a hit: at the top dose activity, negative = inhibition, most hits filed as inhibitors | Microtubule-associated protein tau (Homo sapiens), P10636; also: potency is read from the fitted curve at half-maximal effect; nearly all actives have a fitted effect of over 55% in size
Target sequence (P10636 561-689 P618L limits assumed): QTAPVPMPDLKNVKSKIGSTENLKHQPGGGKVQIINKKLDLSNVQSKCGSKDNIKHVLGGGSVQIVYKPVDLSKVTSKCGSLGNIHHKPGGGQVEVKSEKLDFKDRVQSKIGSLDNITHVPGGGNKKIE
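Recombinant K18 P301L […], labeled with Alexa 594 at 0.24 uM over 15 uM unlabeled; heparin inducer 20 uM final; 37 C, 6 hr; FP endpoint.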
KDM4E inh: qHTS Assay for Inhibitors of Human Jumonji Domain Containing 2E (JMJD2E) | JMJD2E catalytic domain, FDH-coupled NADH fluorescence (FDH is formaldehyde dehydrogenase) | Potency, µM (titrated, usually from 57.1 µM), for the others: at the highest dose activity change, negative = inhibition, most hits filed as inhibitors | hit rate 1.6% among 230,000 | AID 2147, 2009; active = well fitted inhibition curve with a large enough effect, not every such curve was filed as active; inconclusive = small, poorly fitted or top-dose-only effect, or another doubt; inactive = no such curve, though single readings can be large or run the other way;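 also: potency is read from the fitted curve at half-maximal effect; 0% = wells with enzyme and -100% = buffer wells without enzyme; nearly all actives have a fitted effect of over 50% in size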
Target sequence (B2RXH2 1-337 limits assumed): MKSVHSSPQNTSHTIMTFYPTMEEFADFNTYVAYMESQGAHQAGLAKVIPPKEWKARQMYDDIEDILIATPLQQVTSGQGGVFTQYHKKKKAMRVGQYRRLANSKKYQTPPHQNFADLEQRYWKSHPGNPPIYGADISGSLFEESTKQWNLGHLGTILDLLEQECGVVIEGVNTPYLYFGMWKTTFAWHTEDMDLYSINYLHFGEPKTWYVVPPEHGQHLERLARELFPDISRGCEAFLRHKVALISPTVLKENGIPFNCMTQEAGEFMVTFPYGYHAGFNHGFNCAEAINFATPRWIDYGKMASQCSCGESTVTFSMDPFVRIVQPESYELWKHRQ
NPSR antagonist: qHTS Assay for Antagonists of the Neuropeptide S Receptor: cAMP Signal Transduction | AID 1461, 2008 | hit rate 1% among 220,000 | Potency, µM (top dose mostly 38.3 µM), without a hit: at the highest dose activity change, negative = inhibition, hits mostly inhibitors | CHO-NPSR cells, cAMP TR-FRET, antagonist mode | Q6W5P4; also: potency is read from the fitted curve at half-maximal effect; nearly all actives have a fitted effect of over 50% in size
Tau fibril ThT: qHTS for Inhibitors of Tau Fibril Formation, Thioflavin T Binding; recombinant tau K18 P301L, heparin-induced fibrillization, ThT fluorescence; hit rate 2.1% among 270,000; Potency, µM (series often up to 57.4 µM), inactives show at the highest dose activity, negative = inhibition, actives largely listed as inhibitors; Microtubule-associated protein tau (Homo sapiens), P10636; also: potency is read from the fitted curve at half-maximal effect; nearly all actives have a fitted effect of over 55% in size
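Fibril formation assay: tau K18 P301L at 15 uM with trace Alexa 594 label, heparin inducer 20 uM, pH 7 sodium acetate buffer, 37 C for 6 hr; endpoint ThT signal.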
Starred values were filed as active, the others as inactive; [ ] = another dose, or the depositor's remark. An excerpt weighted towards active compounds, which were near 5.1% of everything screened. Unless noted, calls follow the shape of the dose curve; as a rule, active = well fitted curve in the direction sought with a large enough effect; inconclusive = small, poorly fitted or top-dose-only effect, or another doubt; inactive = no such curve, though single readings can be large; an effect the other way counts as inactive or inconclusive. Unless noted, % is scaled to controls: 0 for no effect and ±100 for the full control effect.

For CCN(CC)c1nc2c(S(=O)(=O)c3ccc(C)cc3)nnn2c2ccsc12 the results were Tau fluor cs -9%, Tau fibril FP 10% and Tau fibril ThT -1%.
Screening O=C(N/N=C/c1cc([N+](=O)[O-])ccc1O)c1ccncc1 returned Tau fluor cs -9%, Tau fibril FP 11%, KDM4E inh 10µM*, NPSR antagonist -15% and Tau fibril ThT inconclusive.
For CCOc1ccc(NCc2cc3cc(OC)ccc3[nH]c2=O)cc1 the results were Tau fluor cs inconclusive, Tau fibril FP -6%, KDM4E inh inconclusive, NPSR antagonist -11% and Tau fibril ThT 6.3µM*.
Screening CC(C)=CCc1c(O)ccc(C(=O)Cc2ccccc2)c1O returned Tau fluor cs inconclusive, PNC assembly inh 32, Tau fibril FP 14µM*, KDM4E inh -2%, NPSR antagonist -1%[46.1 µM] and Tau fibril ThT -17%.
Screening COc1ccc(CCN(/C=C2\Sc3ccccc3C2=O)C(C)=O)cc1OC returned Tau fluor cs -18%, Tau fibril FP 6%, KDM4E inh 32µM*, NPSR antagonist 13% and Tau fibril ThT inconclusive.
Screening N#Cc1ccc(N2CCc3ccccc3C2)c([N+](=O)[O-])c1 returned Tau fluor cs -28%, PNC assembly inh -20, Tau fibril FP -17%, KDM4E inh -16%, NPSR antagonist 15%[46.1 µM] and Tau fibril ThT inconclusive.
COc1c(Cl)cc(Cl)cc1/C=C(\C#N)c1nc2ccccc2[nH]1 was read as Tau fluor cs -9%, Tau fibril FP -4% and Tau fibril ThT -4%.
For CCC1Cc2c(nc(N)c3c(N)nc(N4CCCCC4)c(C#N)c23)O1 (stereo not given) the results were Tau fluor cs 16µM*[quencher], Tau fibril FP 15%, KDM4E inh inconclusive, NPSR antagonist -56% and Tau fibril ThT inconclusive.
`COc1cc(OC)cc(-c2nnc(SCC(=O)N3CCC(C)CC3)o2)c1` gave Tau fluor cs -15%, Tau fibril FP -3% and Tau fibril ThT -16%.
Screening COc1ccccc1C1C([N+](=O)[O-])=CC([N+](=O)[O-])=CN1C (stereo not given) returned Tau fluor cs -2%, PNC assembly inh inconclusive, Tau fibril FP 6%, KDM4E inh -5%, NPSR antagonist -13% and Tau fibril ThT inconclusive.
O=[N+]([O-])c1ccc(-n2nnnc2-c2ccccc2)c([N+](=O)[O-])c1 was read as Tau fluor cs 11µM*[quencher], PNC assembly inh -15, Tau fibril FP inconclusive, KDM4E inh -21%, NPSR antagonist -8% and Tau fibril ThT 14µM*.
For CCc1ccccc1NC(=O)Cn1nc(-c2cc(C)ccc2C)c2c(c1=O)CCCC2 the results were Tau fluor cs -4%, Tau fibril FP -7% and Tau fibril ThT -15%.
COc1ccc(CCNC(=O)CCNS(=O)(=O)c2cccc(Cl)c2)cc1OC was read as Tau fluor cs -18%, Tau fibril FP -10%, KDM4E inh -16%, NPSR antagonist 7% and Tau fibril ThT -15%.
COc1ccc(-c2coc3cc(O)ccc3c2=O)c(O)c1O was read as Tau fluor cs 13µM*[quencher], Tau fibril FP 16µM*, KDM4E inh 11µM* and Tau fibril ThT 10µM*.
For Cc1ccc(C(=O)N2CCc3cc(CNC(=O)COc4ccccc4)ccc32)cc1 the results were Tau fluor cs -14%, Tau fibril FP 7% and Tau fibril ThT inconclusive.
For O=C(Nc1cccc(S(=O)(=O)N2CCCCC2)c1)Nc1ccc(Cl)cc1Cl the results were Tau fluor cs inconclusive, PNC assembly inh 15, Tau fibril FP 14µM*, KDM4E inh -3%, NPSR antagonist inconclusive and Tau fibril ThT 14%.
`O=C(CSc1nc(-c2ccc(F)cc2)[nH]c1-c1ccccc1)Nc1ccccc1` gave Tau fluor cs inconclusive, Tau fibril FP inconclusive and Tau fibril ThT 6%.
`O=C1C=C(O)c2ccccc2C1=O` gave Tau fluor cs -14%, Tau fibril FP inconclusive, KDM4E inh inconclusive and Tau fibril ThT inconclusive.
`COc1cccc(N/C(SCc2ccccc2C)=C(/C#N)C(=O)NCc2cccs2)c1` gave Tau fluor cs -24%, PNC assembly inh -22, Tau fibril FP -14%, KDM4E inh -9%, NPSR antagonist -23% and Tau fibril ThT -5%.
For Cc1ccc(C)c2c(SC(C)C(=O)NCc3ccco3)nc(-c3ccccc3)nc12 (stereo not given) the results were Tau fluor cs -5%, PNC assembly inh -100*, Tau fibril FP -2%, KDM4E inh 3%, NPSR antagonist -7%[46.1 µM] and Tau fibril ThT 6%.
Screening COCC(=O)Nc1ccccc1-c1ccccc1 returned Tau fluor cs -3%, Tau fibril FP 2%, KDM4E inh 3%, NPSR antagonist 6% and Tau fibril ThT 1%.
For O=C(/C=C/c1ccc([N+](=O)[O-])cc1)Nc1ncc([N+](=O)[O-])s1 the results were Tau fluor cs inconclusive, Tau fibril FP 10%, KDM4E inh 4%, NPSR antagonist -11% and Tau fibril ThT 3.5µM*.
Screening Fc1ccc(NC(=S)Nc2cccc3cnccc23)cc1 returned Tau fluor cs inconclusive, Tau fibril FP inconclusive, KDM4E inh -14%, NPSR antagonist -9% and Tau fibril ThT 7.9µM*.
CC(=O)C1=C(C)NC(SCC(=O)c2ccc(Cl)c(Cl)c2)=C(C#N)C1c1ccco1 (stereo not given) was read as Tau fluor cs -10%, PNC assembly inh 15, Tau fibril FP 1%, KDM4E inh -1%, NPSR antagonist 10µM* and Tau fibril ThT 6%.
`COc1ccc(C2C(=O)c3ccccc3C2=O)cc1` gave Tau fluor cs -14%, PNC assembly inh -14, Tau fibril FP inconclusive, KDM4E inh -4%, NPSR antagonist -50% and Tau fibril ThT inconclusive.
Screening CC(=O)NCCc1ccc(O)c(O)c1 returned Tau fluor cs inconclusive, Tau fibril FP inconclusive, KDM4E inh 18µM*, NPSR antagonist -10%[46.1 µM] and Tau fibril ThT inconclusive.
Screening COCCN(C(=O)Cn1nnc2ccccc21)C(C(=O)NC1CCCCC1)c1ccc(OC)cc1OC (stereo not given) returned Tau fluor cs 2%, PNC assembly inh -19, Tau fibril FP 7%, KDM4E inh 12%, NPSR antagonist -17%[46.1 µM] and Tau fibril ThT -13%.
`Cc1ccccc1Oc1cc(-n2ncc(Cl)c(Cl)c2=O)ncn1` gave Tau fluor cs -12%, PNC assembly inh -87*, Tau fibril FP inconclusive, KDM4E inh 2%, NPSR antagonist 2.5µM* and Tau fibril ThT 10µM*.

Source: PubChem BioAssay (National Center for Advancing Translational Sciences (NCATS))
